Growth inhibition data for ten compounds are collected here from PubChem BioAssay (NCI).

This is part of a sample that, as a whole, favours compounds with a hit. Of some 79,000 tested, about 15% had one in any assay. Values without a mark were called inactive. The source made the active and inactive calls. Rule as the data show it: active = growth inhibition above about 70%; inactive = the rest.

A short description of test [1]: NCI Yeast Anticancer Drug Screen. Data for the rad50 strain (AID 155).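 Also: 0% = growth of vehicle-only cultures of the same strain.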 To be noted: S. cerevisiae rad50 strain growth inhibition, hits give high values. An outline of the steps: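 DNA repair mutant yeast, compound exposure, growth read-out; inhibition is taken relative to vehicle.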
Test [2] in a line: NCI Yeast Anticancer Drug Screen. Data for the mec2-1 strain (AID 157). To be noted: S. cerevisiae mec2-1 strain, hits give high values. The method, boiled down: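 Using mec2-1 yeast: add compound, measure growth, express inhibition versus vehicle-treated cultures.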
Test [3] can be described thus: NCI Yeast Anticancer Drug Screen. Data for the sgs1 mgt1 strain (AID 161).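 Also: 0% = growth of cultures given vehicle only.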 To be noted: S. cerevisiae sgs1 mgt1 strain, hits give high values. The method, boiled down:
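Percent growth inhibition was derived by comparing compound-exposed mutant yeast with vehicle-exposed cultures. The strain carries alterations in DNA damage repair.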

The nature of test [4]: NCI Yeast Anticancer Drug Screen. Data for the cln2 rad14 strain (AID 165).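 Also: 0% = growth equal to vehicle treated cultures.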 To be noted: S. cerevisiae cln2 rad14 strain, hits give high values. The method, boiled down: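 Yeast strain cln2 rad14, bearing defects in cell cycle control and DNA repair, serves as the test system; values reflect growth inhibition compared with vehicle.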
Test [5] is described as follows: NCI Yeast Anticancer Drug Screen. Data for the bub3 strain (AID 167). To be noted: S. cerevisiae bub3 mutant strain, hits give high values. The method, boiled down:
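In this screen, a yeast mutant lacking normal mitotic checkpoint function is challenged with compound. Relative growth versus vehicle gives the inhibition value.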

The nature of test [6]: NCI Yeast Anticancer Drug Screen. Data for the mlh1 rad18 strain (AID 175). To be noted: S. cerevisiae mlh1 rad18 strain growth inhibition, hits give high values. An outline of the steps: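 Steps: expose repair-defective yeast to compound; measure growth; express inhibition against vehicle-treated controls.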
Where [7] appears, read: at 5.0 µM (retest, dose inferred, filed as 0.5).
Where [8] appears, read: at 50.0 µM (retest, dose inferred, filed as 5.0).

As to `C1=CN2C(c3ccccc3)=NN(c3ccccc3)[C@@H]2c2ccccc21`, the growth inhibition in test [1] (setting [7]) was -4%; in test [1] (setting [8]), 70% (active); in test [1] (at 50.0 µM) it was 60.6%; in test [2] (setting [7]), -6%; in test [2] (setting [8]), 53%; in test [2] (at 50.0 µM), 42%. For the same compound, the growth inhibition in test [3] (setting [7]) was -3%; in test [3] (setting [8]) it was 50%; in test [3] (at 50.0 µM), 56.3%; in test [4] (setting [7]), 0%; in test [4] (setting [8]) it was 22%; in test [4] (at 50.0 µM), 27.8%. For the same compound, the growth inhibition in test [5] (setting [7]) was 1%; in test [5] (setting [8]) it was 79% (active); in test [5] (at 50.0 µM), 59.5%; in test [6] (setting [7]) it was 2%; in test [6] (setting [8]), 72% (active); in test [6] (at 50.0 µM), 54.8%.
`O=C(O)COc1ccccc1C(=O)O`: the growth inhibition is 0% in test [1] (setting [7]); -3% in test [1] (setting [8]); 4.55% in test [1] (at 50.0 µM); -2% in test [2] (setting [7]); -3% in test [2] (setting [8]); 29.4% in test [2] (at 50.0 µM). Moreover, the growth inhibition in test [3] (setting [7]) is 1%; in test [3] (setting [8]), 0%; in test [3] (at 50.0 µM), -1.95%; in test [4] (setting [7]), -2%; in test [4] (setting [8]) it was 2%; in test [4] (at 50.0 µM) it was 23.8%. The growth inhibition in test [5] (setting [7]) was -5%; in test [5] (setting [8]), -5%; in test [5] (at 50.0 µM), 11.6%; in test [6] (setting [7]), 1%; in test [6] (setting [8]), -1%; in test [6] (at 50.0 µM), 5.7%.
On to `O=C(O)c1ccccc1N=N/C(=N\Nc1cc(S(=O)(=O)O)ccc1O)c1ccccc1`, for which the growth inhibition in test [1] (setting [7]) is -7%; in test [1] (setting [8]), 85% (active); in test [1] (at 50.0 µM) it was 48.4%; in test [2] (setting [7]), -5%; in test [2] (setting [8]) it was 49%; in test [2] (at 50.0 µM) it was 20.5%. Also, the growth inhibition in test [3] (setting [7]) is -3%; in test [3] (setting [8]) it was 95% (active); in test [3] (at 50.0 µM) it was 46.5%; in test [4] (setting [7]), -3%; in test [4] (setting [8]), 47%; in test [4] (at 50.0 µM), -32%. Besides, the growth inhibition was 1% in test [5] (setting [7]); 97% (active) in test [5] (setting [8]); 38.8% in test [5] (at 50.0 µM); -4% in test [6] (setting [7]); 74% (active) in test [6] (setting [8]); 44.5% in test [6] (at 50.0 µM).
`COc1cccc(NC(=S)NC(Cc2ccccc2)c2ccccc2)c1` (stereo not given): the growth inhibition in test [1] (setting [7]) is -7%; in test [1] (setting [8]), 88% (active); in test [1] (at 50.0 µM), 80.2% (active); in test [2] (setting [7]), -10%; in test [2] (setting [8]) it was 88% (active); in test [2] (at 50.0 µM), 74.1% (active). The growth inhibition in test [3] (setting [7]) is -7%; in test [3] (setting [8]), 90% (active); in test [3] (at 50.0 µM), 83.9% (active); in test [4] (setting [7]) it was 19%; in test [4] (setting [8]) it was 88% (active); in test [4] (at 50.0 µM), 70% (active). Besides, the growth inhibition in test [5] (setting [7]) was -2%; in test [5] (setting [8]), 90% (active); in test [5] (at 50.0 µM), 77.2% (active); in test [6] (setting [7]), -7%; in test [6] (setting [8]), 88% (active); in test [6] (at 50.0 µM), 72.4% (active).
Regarding `CN(C)CCC(=O)[C@@]1(O)CC[C@H]2[C@@H]3CC=C4C[C@@H](O)CC[C@]4(C)[C@H]3CC[C@@]21C`, the growth inhibition in test [1] (setting [7]) is 25%; in test [1] (setting [8]) it was 70% (active); in test [1] (at 50.0 µM) it was 44.1%; in test [2] (setting [7]), 11%; in test [2] (setting [8]), 63%; in test [2] (at 50.0 µM), 75.4% (active). Further, the growth inhibition in test [3] (setting [7]) was 20%; in test [3] (setting [8]) it was 71% (active); in test [3] (at 50.0 µM), 58.1%; in test [4] (setting [7]) it was 8%; in test [4] (setting [8]) it was 34%; in test [4] (at 50.0 µM), -18%. For the same compound, the growth inhibition in test [5] (setting [7]) is -1%; in test [5] (setting [8]) it was 59%; in test [5] (at 50.0 µM), 49.1%; in test [6] (setting [7]), 16%; in test [6] (setting [8]), 68%; in test [6] (at 50.0 µM), 65.5%.
Regarding `Cc1cc[c]([Sn]([Cl])([O][Sn]([Cl])([c]2ccc(C)cc2)[c]2ccc(C)cc2)[c]2ccc(C)cc2)cc1`, the growth inhibition is 17% in test [1] (setting [7]); 57% in test [1] (setting [8]); 84.7% (active) in test [1] (at 50.0 µM); 15% in test [2] (setting [7]); 55% in test [2] (setting [8]); 89.2% (active) in test [2] (at 50.0 µM). The growth inhibition in test [3] (setting [7]) was 29%; in test [3] (setting [8]), 63%; in test [3] (at 50.0 µM), 85.8% (active); in test [4] (setting [7]), 2%; in test [4] (setting [8]) it was 35%; in test [4] (at 50.0 µM), 83.1% (active). Also, the growth inhibition was 16% in test [5] (setting [7]); 67% in test [5] (setting [8]); 86.7% (active) in test [5] (at 50.0 µM); 26% in test [6] (setting [7]); 54% in test [6] (setting [8]); 91.3% (active) in test [6] (at 50.0 µM).
In the case of `CCCCCCCCCCCCCCOCCS(=O)(=O)O`, the growth inhibition in test [1] (setting [7]) is 18%; in test [1] (setting [8]) it was 83% (active); in test [1] (at 50.0 µM) it was 70.8% (active); in test [2] (setting [7]) it was -9%; in test [2] (setting [8]), 69%; in test [2] (at 50.0 µM), 52.4%. Further, the growth inhibition was 16% in test [3] (setting [7]); 80% (active) in test [3] (setting [8]); 78.8% (active) in test [3] (at 50.0 µM); -12% in test [4] (setting [7]); 61% in test [4] (setting [8]); 38.4% in test [4] (at 50.0 µM). Besides, the growth inhibition in test [5] (setting [7]) was 6%; in test [5] (setting [8]), 85% (active); in test [5] (at 50.0 µM), 29.8%; in test [6] (setting [7]), 7%; in test [6] (setting [8]), 83% (active); in test [6] (at 50.0 µM), 79.4% (active).
Turning to `N#CSCCSCc1ccc(Cl)cc1`, the growth inhibition in test [1] (setting [7]) is 4%; in test [1] (setting [8]), 99% (active); in test [1] (at 50.0 µM), 99.2% (active); in test [2] (setting [7]), 25%; in test [2] (setting [8]), 99% (active); in test [2] (at 50.0 µM), 99.5% (active). Further, the growth inhibition in test [3] (setting [7]) was 7%; in test [3] (setting [8]), 99% (active); in test [3] (at 50.0 µM), 99.4% (active); in test [4] (setting [7]), -6%; in test [4] (setting [8]), 99% (active); in test [4] (at 50.0 µM), 98.9% (active). Further, the growth inhibition in test [5] (setting [7]) was -6%; in test [5] (setting [8]), 99% (active); in test [5] (at 50.0 µM), 99.5% (active); in test [6] (setting [7]), 6%; in test [6] (setting [8]), 99% (active); in test [6] (at 50.0 µM), 99.3% (active).
Turning to `CN1C=Cc2ccccc2C1C(C1c2ccccc2C=CN1C)[N+](=O)[O-]` (stereo not given), the growth inhibition in test [1] (setting [7]) is 0%; in test [1] (setting [8]) it was 5%; in test [1] (at 50.0 µM), -5.6%; in test [2] (setting [7]) it was 8%; in test [2] (setting [8]), 12%; in test [2] (at 50.0 µM), -9.95%. In addition, the growth inhibition in test [3] (setting [7]) was -2%; in test [3] (setting [8]), 56%; in test [3] (at 50.0 µM), 49%; in test [4] (setting [7]), 2%; in test [4] (setting [8]), 7%; in test [4] (at 50.0 µM) it was 2.65%. Besides, the growth inhibition in test [5] (setting [7]) is -4%; in test [5] (setting [8]), 14%; in test [5] (at 50.0 µM) it was 15.8%; in test [6] (setting [7]), -11%; in test [6] (setting [8]), 1%; in test [6] (at 50.0 µM), -13.5%.
Regarding `Cc1ccc(N=Nc2c(C)c(C#N)c(=S)n(C3OC(CO)C(O)C(O)C3O)c2-c2ccccc2)cc1` (stereo not given), the growth inhibition is -8% in test [1] (setting [7]); -2% in test [1] (setting [8]); 35% in test [1] (at 50.0 µM); -5% in test [2] (setting [7]); 2% in test [2] (setting [8]); 50.5% in test [2] (at 50.0 µM). Further, the growth inhibition in test [3] (setting [7]) is -1%; in test [3] (setting [8]) it was 12%; in test [3] (at 50.0 µM) it was 65.2%; in test [4] (setting [7]), 12%; in test [4] (setting [8]), 15%; in test [4] (at 50.0 µM), 46%. Moreover, the growth inhibition is -4% in test [5] (setting [7]); -10% in test [5] (setting [8]); 42% in test [5] (at 50.0 µM); -17% in test [6] (setting [7]); 21% in test [6] (setting [8]); 68.8% in test [6] (at 50.0 µM).
